Among all 69,000 compounds or so, about 8,600 (12%) showed an effect of 50% or more. Only a selection was taken, and strong results are over-represented in it overall.
System: Plasmodium berghei
Test: Screen against P. berghei liver stage (PbLuc), transformed with Luciferase, at 10uM
Assay type: functional, HepG2
Conditions: tested at 10 uM

Row | SMILES | INHIBITION
1 | Cc1cccc(N2CCCN=C2NC(=O)c2cccc(Cl)c2)c1 | -25.5%
2 | CN(C)CCn1c2c(ccc1=O)CC(NC(=O)NC1CCCC1)CC2 (stereo not drawn) | 39.5%
3 | Cc1ccnn1CCC(=O)N1CCCC1c1cc2cccnc2[nH]1 (stereo not drawn) | 6.26%
4 | O=C(N1CCC(Oc2ccncc2)CC1)C1(c2ccc(F)cc2)CC1 | 34.1%
5 | Cc1noc(C)c1CN(C)Cc1cnc(N2CCOCC2)nc1 | 39.4%
6 | CC(C)c1ncc2c(n1)CN(CCCc1nc3ccccc3o1)CC2 | 40.9%
7 | CCNC(=O)C1(Cc2ccc(-c3ccccc3)cc2)CCCNC1 (stereo not drawn) | -0.232%
8 | Fc1cnc(N2CCCn3c(CN4CCOCC4)nnc3C2)nc1 | -16.9%
9 | COc1ccc(C(=O)NCc2ccc(C(=O)O)o2)cc1 | 10.6%
10 | O=C(CNc1ccc(OC2CCOC2)cc1)NCc1ccco1 (stereo not drawn) | -12.1%
11 | CC(=O)NCCNC(=O)NCc1ccc(-n2ccc(C(F)(F)F)n2)cc1 | -12.1%
12 | OCC1COCCN(Cc2cc(C3CCCCC3)no2)C1 (stereo not drawn) | 41%
13 | CCN(CC)CCC(=O)N1CCc2c(nc(N(C)C)nc2N(C)C)C1 | 30.1%
14 | Cc1cccc(C(=O)N2C[C@@H]3C(CC(=O)NC(C)C)[C@@H]3C2)n1 (stereo partly drawn) | -50.4%
15 | OCCN1CCN(Cc2cc(Cl)cc3cccnc23)CC1 | 42.7%
16 | Cc1cc(C(=O)N2CCCC(n3ccnc3)C2)c(C)n1C1CC1 (stereo not drawn) | 27.4%
17 | O=C(COc1ccc(F)cc1)N1CCCSCC1CN1CCOCC1 (stereo not drawn) | 25.3%
18 | CCc1n[nH]c(C2CN(C(=O)CCn3ccccc3=O)CCO2)n1 (stereo not drawn) | -22.9%
19 | COCCCC1(CO)CCCN(C(=O)c2cnc3c(c2)CCCC3)C1 (stereo not drawn) | 35.9%
20 | CN1CC(=O)N(c2cccc(F)c2)CC12CCN(Cc1cccnc1)C2 (stereo not drawn) | 1.58%
21 | COc1cccc(-c2cc(C(=O)NCCCn3nc(C)cc3C)[nH]n2)c1 | -68.9%
22 | O=C(c1cnccn1)N1CCc2c(COCC3CC3)cncc2C1 | 39.2%

Row | SMILES | INHIBITION
23 | CN(C)C(=O)N1CCc2c(nnn2C)C1COCC1CC1 (stereo not drawn) | 12.7%
24 | O=S(=O)(Cc1ccccc1)N1CCCn2cnc(CN3CCCC3)c2C1 | -17.7%
25 | COc1ncccc1CNC(=O)N(Cc1ccc(F)cc1F)C1CC1 | 48.2%
26 | Cc1cc(NC(=O)CN2CCCC2c2noc(C)n2)n(C)n1 (stereo not drawn) | -25.8%
27 | Cc1cccnc1CNCC1(O)CCCN(CC2CCCCC2)C1=O (stereo not drawn) | 15.1%
28 | CC(C)C(NC(=O)c1cnc(N2CCOCC2)nc1)c1cccs1 (stereo not drawn) | 38.7%
29 | CC(C)(O)CN1CCC(=O)N(Cc2ccco2)Cc2cc(F)ccc21 | -17.1%
30 | Cc1nc2sccn2c1CNc1cc(C(=O)O)ccc1F | -15.7%
31 | Cc1cc(-c2cnc(N3CCN(C)CC3)nc2-c2ccc(C)s2)on1 | 69.4%
32 | CCN(CC)C(CNCc1ccc(O)cc1)c1ccco1 (stereo not drawn) | 77.8%
33 | CC(NC(=O)NCCOc1ccc(Cl)cc1)c1nncn1C (stereo not drawn) | 39.7%
34 | CC(C)C(NC(=O)c1ccc(=O)[nH]c1)c1nnc2n1CCNCC2 (stereo not drawn) | 12.6%
35 | COc1ccc(C)cc1C1(CNc2cncc(Cl)n2)CCOCC1 | -60.3%
36 | Cc1nnc(SCCCNC(=O)c2ccc3c(c2)OCO3)s1 | 33.4%
37 | CC(C)(C)n1cc(C2=CCN(CCN3CCCCCC3)CC2)cn1 | 0.734%
38 | N#Cc1ccc(N2CCCC3(CCC(=O)N3CC3CC3)CC2)nc1 (stereo not drawn) | 56.6%
39 | CN(Cc1cc2n(n1)CCN(C(=O)[C@H]1CCCO1)C2)Cc1nccs1 | 50.3%
40 | CC(C)OCCC(=O)N1CCN(CC(O)c2ccccc2)CC1 (stereo not drawn) | -12.5%
41 | COCc1ccc(C(=O)N2CCCN(Cc3cscn3)CC2)cc1 | 27.4%
42 | COCC(=O)N1CCC(c2ccc(OC)cc2)C1 (stereo not drawn) | 23.6%
43 | C1CN(Cc2noc(C3CC3)n2)CCN(Cc2nnc(C3CC3)o2)C1 | 74.9%
44 | CC(C)=CCN1C[C@@H]2CC[C@H]1CN(Cc1coc(C)n1)C2 | 55%

Row | SMILES | INHIBITION
45 | CCCOc1cccc(C(=O)Oc2cc(=O)n3cccc(C)c3n2)c1 | 22.6%
46 | O=C(NCC1CCCN(C(=O)NCCc2ccccc2)C1)c1ccco1 (stereo not drawn) | 59.1%
47 | O=C(Nc1cccc(CN2CCOC2=O)c1)N1CCCCCC1 | -4.12%
48 | Cc1cc(O)cc(=O)n1CCCC(=O)Nc1n[nH]c2ccccc12 | 9.96%
49 | CNc1snc(C)c1C(=O)NC(C)CC(=O)c1cccs1 (stereo not drawn) | 44.6%
50 | COc1cccc(COCC(=O)N2CCCC(c3ccn[nH]3)C2)c1 (stereo not drawn) | 45.7%
51 | Cc1ccccc1C1(CNC(=O)NC(C)c2nncn2C)CC1 (stereo not drawn) | 40.2%
52 | Cc1cc(C)n(CCCn2cncc2-c2ccc3c(c2)CC(C)N3C)n1 (stereo not drawn) | 42.6%
53 | c1csc(C2(NCc3csc(C4CC4)n3)CCCC2)n1 | -9.44%
54 | Cn1ncc2c1CCCC2NCc1cccc(C(F)(F)F)c1 (stereo not drawn) | 89.1%
55 | c1ccc(CCN2CCN(C3CCOC4(CCOCC4)C3)CC2)nc1 (stereo not drawn) | 7.24%
56 | O=C(C1CCC1)N1CCC(C(=O)N2CCC(c3ccc(F)cc3)C2)CC1 (stereo not drawn) | 62.8%
57 | COc1c(CNC2CCc3c(F)cccc32)c(C)nn1C (stereo not drawn) | -16%
58 | C[C@@H]1CN(C(=O)C2(Cn3cccn3)CC2)C[C@@]1(O)C1CCC1 | 9.845%
59 | COc1ccc(C(=O)C2CCCN(CCCn3cccn3)C2)c(OC)c1 (stereo not drawn) | 25.4%
60 | COc1ccc(F)c(CN(CCCn2ccnc2)Cc2ccc(C)s2)c1 | 86.9%
61 | CC(C)C(=O)Nc1ccc(Sc2nncn2C)c(Cl)c1 | 24.8%
62 | CC1CN(CC(=O)NCCc2ccncc2)Cc2ccccc2O1 (stereo not drawn) | 60.9%
63 | COc1ccc(COCC(O)CNC(=O)c2cc(C)cc(C)c2)cc1 (stereo not drawn) | 17.7%
64 | CC(C)N(Cc1cccc(Cl)c1)Cc1nc2c(cnn2C)c(=O)[nH]1 | 15.6%
65 | CCC(NC(=O)c1cc(OC)c2c(c1)OCCO2)c1cccs1 (stereo not drawn) | 24.3%
66 | O=C(c1ccno1)N1CC[C@@H]2O[C@H](COCCN3CCCC3)CC[C@@H]21 | 4.27%

Row | SMILES | INHIBITION
67 | Cc1nc(NC(=O)NCc2nc3cccc(C)c3n2C)oc1C | 38.6%
68 | NC(=O)C1CCN(c2nccc(-c3c[nH]nc3C3CCCCC3)n2)CC1 | 57.5%
69 | CNC(=O)c1cc(C)ccc1NCc1cn2cc(C)ccc2n1 | 29.6%
70 | COc1ccc(C(=O)NCCCOC(C)c2ccccc2)c(OC)c1 (stereo not drawn) | 84.4%
71 | Cc1cccc2[nH]c(C3CCCN3Cc3ccc(CO)o3)nc12 (stereo not drawn) | -59.5%
72 | CCc1cc(=O)[nH]c(-c2ccc(NC(CO)CC(C)C)nc2)n1 (stereo not drawn) | -27.4%
73 | Cc1nc(C)n(CC2CCCN2Cc2nc(-c3ccoc3)no2)n1 (stereo not drawn) | 7.925%
74 | Cn1[nH]c(C2CC2)c(-c2ccc3c(c2)OCO3)c1=N | 16.5%
75 | O=C(NCc1cc(-c2ccccc2)no1)NC1CCCCNC1=O (stereo not drawn) | -24.8%
76 | Cn1ccnc1CN1CCCCC1c1nc(-c2ccccc2)no1 (stereo not drawn) | 30.4%
77 | O=C(c1ccc(C2CCCO2)s1)N1Cc2ccccc2C1 (stereo not drawn) | -44.8%
78 | O=C(c1cnco1)N1C[C@@H](O)[C@H](Oc2cccc(F)c2)C1 | 5.11%
79 | COc1ccc(NC(=O)C2OC(c3cccs3)=NN2C(C)=O)cc1OC (stereo not drawn) | 14.5%
80 | Cn1ccc(CN2CCC(NC(=O)C3CCCCC3)CC2)cc1=O | 5.907%
81 | COCC(=O)N1CCC2(COCc3cnc(N4CCOCC4)nc32)C1 (stereo not drawn) | 84.7%
82 | CC(=O)N[C@H]1CCO[C@@H](c2cccc(NC(=O)c3cccc(F)c3)c2)C1 | 6.74%
83 | Fc1ccc(CNCc2nnc3n2CC(C(F)(F)F)CC3)cc1 (stereo not drawn) | 63%
84 | CNc1nc(C)cc(NC2CCCN(C3Cc4ccccc4C3)C2)n1 (stereo not drawn) | 83.9%
85 | c1ccc2c(c1)CC(n1ccnc1-c1cc3n(n1)CCCNC3)CO2 (stereo not drawn) | 18.5%
86 | O=C(COc1cccc(F)c1)N1C[C@@H](CN2CCCC2)C[C@H](CO)C1 | -1.315%
87 | CC(C)c1nn(C)c(N(C)C)c1CNCc1cccnc1 | -3.48%
88 | CCS(=O)(=O)N1CC[C@H]2[C@H]1CC(=O)N2Cc1csc(C)n1 | -10.3%

Row | SMILES | INHIBITION
89 | Cc1[nH]c2ccccc2c1-c1ccnc(N[C@H](CO)CC(C)C)n1 | 56%
90 | CSc1cccc(NC(=O)Nc2c(O)oc3ccccc3c2=O)c1 | 1.86%
91 | CCc1cc(CN(C)C(=O)CN2CC(c3ccccc3)CC2=O)on1 (stereo not drawn) | 9.91%
92 | CNC(=O)C1(CCCc2ccccn2)CCN1Cc1coc(C)n1 (stereo not drawn) | 9.05%
93 | CN1C(=O)CC(c2ccccc2)C12CCN(CC1CCOCC1)CC2 (stereo not drawn) | -7.28%
94 | CC(C)N1CCC(c2cccc(C(=O)N(C)C)n2)CC1 | -7.66%
95 | Cn1nc(Cn2ccnc2)c2c1CN(c1ncccn1)C2 | 3.88%
96 | O=C(NS(=O)(=O)Cc1ccc(F)cc1)C1CCc2ccccc21 (stereo not drawn) | 11.7%
97 | COc1ccc(CNC(=O)N2CCc3sccc3C2)cc1O | -45%
98 | COc1cccc(SCC(=O)N2CCC(N3CCCC(O)C3)CC2)c1 (stereo not drawn) | 64.9%
99 | CC(C)(C)n1ncc2c1NC(=O)CC2c1cccs1 (stereo not drawn) | -0.87%
100 | Cc1cnc(C(=O)N2CC(=O)N(c3ccccc3Cl)CC2C)cn1 (stereo not drawn) | 17%
101 | COC(=O)C(C)(C)NC(=O)c1cnc(Cc2ccc(F)cc2)s1 | 92.8%
102 | O=C(NCCn1nc(C2CCNC2)c2cccnc21)C1CC1 (stereo not drawn) | 13.5%
103 | CN1CCC(Cc2cccc(-c3cc(F)ccc3C(=O)O)n2)CC1 | 23.4%
104 | CC(C)n1cc(N2CC(C(=O)N3CCC(C(N)=O)CC3)CC2=O)cn1 (stereo not drawn) | -23.5%
105 | O=S(=O)(Cc1ccon1)N1CCN(c2ccncc2Cl)CC1 | 38.9%
106 | c1c[nH]c(CN2CCC3(CC2)COCCN(CCN2CCCC2)C3)c1 | -15.3%
107 | O=C(c1cnccn1)N1C[C@@H](OCc2cccnc2)[C@H]2OCCC[C@H]21 | 14.6%
108 | CCCOc1ccc(C(=O)N2CCN3CCNC(=O)C3C2)cc1Cl (stereo not drawn) | 18.7%
